By AC50 is commonly meant the midpoint of the concentration-response curve, whichever way the signal moves.

From PubChem BioAssay (EPA / NIEHS) come the findings set out here.

Read-out in experiment [1]: Urokinase-type plasminogen activator receptor (uPAR), PLAUR (gene 5329)
Description: BSK_4H_uPAR: BioMAP Diversity Plus: 4H Assay for Urokinase-type plasminogen activator receptor (uPAR) Biomarker Activity (AID 2283030). Conditions: primary human endothelial cells (HUVEC); actives raise or lower the signal. In short, it runs like this:
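Primary human umbilical vein endothelial cells were exposed to chemical for 24 h before cell-surface uPAR was quantified by ELISA. Activity was fitted bidirectionally against the DMSO negative control baseline.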

Read-out in experiment [2]: Vascular cell adhesion molecule 1 (VCAM1), VCAM1 (gene 7412)
Description: BSK_4H_VCAM1: BioMAP Diversity Plus: 4H Assay for Vascular cell adhesion molecule 1 (VCAM1) Biomarker Activity (AID 2283033).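 Note: cell-surface VCAM-1 protein measured by ELISA.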 The note with it: primary human endothelial cells (HUVEC); actives raise or lower the signal. In outline: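 HUVEC, 24 h post-dose; VCAM-1 by ELISA. Bidirectional curve fit vs DMSO baseline. Parallel SRB total-protein stain (0.1% SRB after 10% TCA fixation, 560 nm) for cytotoxicity.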

Read-out in experiment [3]: Interferon-gamma inducible Protein 10 (IP10), CXCL10 (gene 3627)
Description: BSK_BE3C_IP10: BioMAP Diversity Plus: BE3C Assay for Interferon-gamma inducible Protein 10 (IP10) Biomarker Activity (AID 2283034). Conditions: primary human bronchial epithelial cells; actives raise or lower the signal. In outline: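 ELISA readout of IP-10 in BE3C system: primary human bronchial epithelial cells, 24 h post-dosing; bidirectional curve fit vs DMSO baseline.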

Read-out in experiment [4]: Monokine induced gamma interferon (MIG), CXCL9 (gene 4283)
The experiment in a line: BSK_BE3C_MIG: BioMAP Diversity Plus: BE3C Assay for Monokine induced gamma interferon (MIG) Biomarker Activity (AID 2283035).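 Note: MIG protein measured by ELISA in BE3C cultures after 24 h of dosing.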 The note with it: primary human bronchial epithelial cells; actives raise or lower the signal. In short, it runs like this: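 hu bronchial epithelial 1° cells, 24 h cpd; MIG by ELISA; bidirectional fit, DMSO = baseline.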

Read-out in experiment [5]: Transforming growth factor beta 1 (TGFb1), TGFB1 (gene 7040)
The experiment in a line: BSK_BE3C_TGFb1: BioMAP Diversity Plus: BE3C Assay for Transforming growth factor beta 1 (TGFb1) Biomarker Activity (AID 2283036;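 for outcome: TGF-b1 protein level measured by ELISA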). The note with it: primary human bronchial epithelial cells; actives raise or lower the signal. In short, it runs like this:
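Read-out: ELISA for TGF-b1 in primary human bronchial epithelial cultures, 24 h post-dose. Bidirectional curve fitting vs DMSO control; gain or loss of signal both scored.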

Read-out in experiment [6]: Plasminogen activator inhibitor-1 (PAI1), SERPINE1 (gene 5054)
Description: BSK_BE3C_PAI1: BioMAP Diversity Plus: BE3C Assay for Plasminogen activator inhibitor-1 (PAI1) Biomarker Activity (AID 2283037). Conditions: primary human bronchial epithelial cells; actives raise or lower the signal. In short, it runs like this:
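ELISA read-out of PAI-1 from human bronchial epithelial primary cells, 24 h post-dosing; bidirectional curve fit vs DMSO baseline, gain or loss of signal scored.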

Read-out in experiment [7]: urokinase plasminogen activator (uPA), PLAU (gene 5328)
Description: BSK_BE3C_uPA: BioMAP Diversity Plus: BE3C Assay for urokinase plasminogen activator (uPA) Biomarker Activity (AID 2283038).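 Note: uPA protein level quantified by ELISA in cell cultures; uPA read one day after compound addition.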 Conditions: primary human bronchial epithelial cells; actives raise or lower the signal. In outline: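 Human primary bronchial epithelial cells were exposed to chemical for 24 h, then uPA levels were measured by ELISA. Responses were fitted bidirectionally against DMSO as negative control and baseline. Parallel SRB staining of total protein gauged overt cytotoxicity.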

Read-out in experiment [8]: Urokinase-type plasminogen activator receptor (uPAR), PLAUR (gene 5329)
Description: BSK_BE3C_uPAR: BioMAP Diversity Plus: BE3C Assay for Urokinase-type plasminogen activator receptor (uPAR) Biomarker Activity (AID 2283039).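 For outcome: cells exposed to compound for one day before measurement.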 The note with it: primary human bronchial epithelial cells; actives raise or lower the signal. In short, it runs like this: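 ELISA readout of uPAR on human lung primary bronchial epithelial cells, 24 h post-dosing. Bidirectional curve fit relative to DMSO vehicle baseline; gain or loss of signal both scored.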

Read-out in experiment [9]: Interleukin-6 (IL6), IL6 (gene 3569)
Description: BSK_CASM3C_IL6: BioMAP Diversity Plus: CASM3C Assay for Interleukin-6 (IL6) Biomarker Activity for (AID 2283040). Conditions: primary human coronary artery smooth muscle cells; actives raise or lower the signal.

Read-out in experiment [10]: Tissue plasminogen activator (tPA), PLAT (gene 5327)
The experiment in a line: BSK_BE3C_tPA: BioMAP Diversity Plus: BE3C Assay for Tissue plasminogen activator (tPA) Biomarker Activity (AID 2283041).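 Note: tPA level quantified by ELISA one day after compound addition.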 The note with it: primary human bronchial epithelial cells; actives raise or lower the signal. In short, it runs like this: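 ELISA read-out of tPA on human primary bronchial epithelial cells, 24 h post-dosing; bidirectional fit vs DMSO negative control/baseline.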

Read-out in experiment [11]: Interleukin-8 (IL8), CXCL8 (gene 3576)
Description: BSK_CASM3C_IL8: BioMAP Diversity Plus: CASM3C Assay for Interleukin-8 (IL8) Biomarker Activity (AID 2283042).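 Note: IL-8 protein level quantified by ELISA.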 The note with it: primary human coronary artery smooth muscle cells; actives raise or lower the signal.

Read-out in experiment [12]: Human Leukocyte Antigen - DR isotype (HLADR), HLA-DRA (gene 3122)
The experiment in a line: BSK_CASM3C_HLADR: BioMAP Diversity Plus: CASM3C Assay for Human Leukocyte Antigen - DR isotype (HLADR) Biomarker Activity (AID 2283043).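 Note: cell-surface HLA-DR protein level quantified by ELISA.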 The note with it: primary human coronary artery smooth muscle cells; actives raise or lower the signal.

Read-out in experiment [13]: Macrophage colony-stimulating factor (MCSF), CSF1 (gene 1435)
The experiment in a line: BSK_CASM3C_MCSF: BioMAP Diversity Plus: CASM3C Assay for Macrophage colony-stimulating factor (MCSF) Biomarker Activity (AID 2283044).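 Note: M-CSF protein amount quantified by ELISA after 24 h exposure.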 The note with it: primary human coronary artery smooth muscle cells; actives raise or lower the signal.

Read-out in experiment [14]: Low-density lipoprotein receptor (LDLR), LDLR (gene 3949)
Description: BSK_CASM3C_LDLR: BioMAP Diversity Plus: CASM3C Assay for Low-density lipoprotein receptor (LDLR) Biomarker Activity (AID 2283045).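 Note: LDLR protein level on the cell surface quantified by ELISA.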 Conditions: primary human coronary artery smooth muscle cells; actives raise or lower the signal.

Read-out in experiment [15]: Monocyte Chemoattractant Protein-1 (MCP1), CCL2 (gene 6347)
Description: BSK_CASM3C_MCP1: BioMAP Diversity Plus: CASM3C Assay for Monocyte Chemoattractant Protein-1 (MCP1) Biomarker Activity (AID 2283046).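 Note: MCP-1 level quantified by ELISA 24 h after dosing.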 Conditions: primary human coronary artery smooth muscle cells; actives raise or lower the signal.

The nature of experiment [16]: BSK_CASM3C_Proliferation: Cell Proliferation Assessment in the BioMAP Diversity Plus: CASM3C Assay (AID 2283047).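 Note: sulforhodamine B total protein stain as relative cell number at 560 nm; sub-confluent cells exposed 48 h before staining; fitted both ways against DMSO so gain or loss of cell number.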 The note with it: primary human coronary artery smooth muscle cells.
Read-out in experiment [17]: Monokine induced gamma interferon (MIG), CXCL9 (gene 4283)
Description: BSK_CASM3C_MIG: BioMAP Diversity Plus: CASM3C Assay for Monokine induced gamma interferon (MIG) Biomarker Activity (AID 2283048). Conditions: primary human coronary artery smooth muscle cells; actives raise or lower the signal.

Read-out in experiment [18]: serum amyloid A (SAA), SAA1 (gene 6288)
Description: BSK_CASM3C_SAA: BioMAP Diversity Plus: CASM3C Assay for serum amyloid A (SAA) Biomarker Activity (AID 2283049).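 Note: SAA protein level quantified by ELISA.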 The note with it: primary human coronary artery smooth muscle cells; actives raise or lower the signal.

The structures appear in SMILES notation. A structure can be active in one record and inactive in another. Activity calls are given as the source filed them. Rule for the calls: active = hit-call score of the fitted dose curve at least 0.9, where 1 is the maximum; inactive = score below 0.9.

Consider `COc1nc(C)nc(NC(=O)NS(=O)(=O)c2ccccc2Cl)n1`, for which the outcome in experiment [1], in experiment [2], in experiment [3], in experiment [4], in [5] and in experiment [6] was inactive. For the same compound, the result in [7], in experiment [8], in experiment [9], in experiment [10], in experiment [11] and in experiment [12] was inactive. The result in experiment [13], in experiment [14], in [15], in experiment [16], in [17] and in experiment [18] was inactive. Further, the AC50 is 290 nM (active) in experiment [5] and 507 nM (active) in [15].

`Oc1ccccc1-c1ccccc1`: the result in experiment [1], in experiment [2], in experiment [3], in [4], in experiment [5] and in experiment [6] was inactive. Besides, the outcome in experiment [7], in experiment [8], in experiment [9], in [10], in experiment [11] and in experiment [12] was inactive. For the same compound, the outcome in [13], in experiment [14], in [15], in experiment [16], in experiment [17] and in experiment [18] was inactive.

With `COc1nc(NC(C)C)nc(NC(C)C)n1`, the outcome in experiment [1], in experiment [2], in experiment [3], in experiment [5], in [6] and in experiment [7] was inactive. Also, the result in experiment [9], in [10], in experiment [11], in [12], in experiment [13] and in [14] was inactive. Besides, the result in experiment [15], in [16], in [17] and in [18] was inactive. In experiment [8], the AC50 was 2360 nM (active).

Take `CCNc1nc(Cl)nc(NC(C)C)n1`: the result in experiment [1], in experiment [2], in experiment [3], in experiment [5], in experiment [6] and in experiment [7] was inactive. In addition, the outcome in experiment [8], in experiment [9], in [10], in experiment [11], in experiment [12] and in [13] was inactive. For the same compound, the result in experiment [14], in experiment [15], in [16], in experiment [17] and in experiment [18] was inactive.

Turning to `COc1nc(C)nc(NC(=O)NS(=O)(=O)c2ccccc2CCC(F)(F)F)n1`, the result in experiment [1], in [2], in experiment [3], in [5], in [6] and in experiment [7] was inactive. In addition, the result in [8], in [9], in [10], in experiment [11], in experiment [12] and in experiment [13] was inactive. For the same compound, the result in experiment [14], in [15], in experiment [16], in experiment [17] and in [18] was inactive.

Turning to `O=C(O)c1nc(Cl)ccc1Cl`, the outcome in experiment [1], in [2], in [3], in experiment [4], in [5] and in experiment [6] was inactive. Further, the outcome in [7], in [8], in experiment [9], in experiment [10], in [11] and in experiment [12] was inactive. The result in [13], in experiment [14], in [15], in [16], in experiment [17] and in [18] was inactive. For the same compound, the AC50 in experiment [15] was 147 nM (active).
